Results reported in PubChem BioAssay (EPA / NIEHS).
The source made the active and inactive calls. Rule for the calls: active = hit-call score of the fitted dose curve at least 0.9, where 1 is the maximum; inactive = score below 0.9.

Test system: SRY-box transcription factor 2 (SOX2) Protein Expression, Deisenroth Lab, SOX2 (gene 6657)
Experiment: CCTE_Deisenroth_DEVTOX-GLR_legacy_Sox2: (Legacy) CCTE's DevTox GLR-Endo Assay Evaluation of SRY-box transcription factor 2 (SOX2) Protein Expression, Deisenroth Lab (AID 2284346)
In short: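 RUES2-GLR human pluripotent cells were differentiated for 48 h with two chemical doses 24 h apart, over 1 nM-200 uM. Sox2+ cells were those above 5x BMAD of the endoderm-control median; percent Sox2+ minus the 0.2% DMSO median was used, from n=4 replicates.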

| Compound | outcome | AC50 |
| --- | --- | --- |
| NNC(=O)c1ccncc1 | inactive | – |
| NC(=O)N1c2ccccc2C=Cc2ccccc21 | inactive | – |
| CCCC(CCC)C(=O)O | inactive | – |
| Nc1ccn([C@@H]2O[C@H](CO)[C@@H](O)[C@@H]2O)c(=O)n1 | – | 0.937 µM (active) |

Test system: not listed separately
Experiment: Tanguay_ZF_120hpf_MO24: Oregon State University Tanguay Lab 24 Hour Post-fertilization zebrafish Assay for Mortality (AID 2284389)
In short: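 Dechorionated wild-type zebrafish embryos, 1 per well, statically exposed from 6 hpf at 28C, 0.64% DMSO final. Mortality scored as binary present/absent at 24 hpf by brightfield microscopy, relative to DMSO.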

| Compound | outcome | AC50 |
| --- | --- | --- |
| O=S(=O)(O)CCC(F)(F)C(F)(F)C(F)(F)C(F)(F)C(F)(F)C(F)(F)F | inactive | – |
| C[Si](C)(C)C(F)(F)C(F)(F)C(F)(F)F | inactive | – |
| NCC(F)(F)C(F)(F)C(F)(F)C(F)(F)F | inactive | – |
| FC(F)=C(F)C(F)(F)C(F)(F)C(F)(F)C(F)(F)C(F)(F)C(F)(F)F | inactive | – |
| FC(F)C(F)(F)COCC1CO1 (centres undefined) | inactive | – |
| O=C(Cl)C(F)(F)C(F)(F)C(F)(F)C(=O)Cl | – | 57.3 µM (active) |
| FC(F)(F)COC(OCC(F)(F)F)OCC(F)(F)F | inactive | – |
| OCCC(F)(F)C(F)(F)C(F)(F)C(F)(F)F | inactive | – |
| OC(O)(C(F)C(O)(O)C(F)(F)F)C(F)(F)F | inactive | – |
| FC(F)(F)C(F)(F)C(F)(F)C(F)(F)C(F)(F)C(F)(F)I | inactive | – |

Test system: not listed separately
Experiment: Tanguay_ZF_120hpf_CRAN: Oregon State University Tanguay Lab 120 Hour Post-fertilization zebrafish Assay for Craniofacial Malformation (AID 2284397)
In short: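 Dechorionated Tropical 5D wild-type zebrafish embryos, one per well, were statically exposed from 6 to 120 hpf at 28C in 0.64% DMSO, with 5uM trimethyltin chloride as positive control. Craniofacial malformation was scored present/absent by brightfield microscopy, relative to DMSO.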

| Compound | outcome | AC50 |
| --- | --- | --- |
| O=S(=O)(O)CCC(F)(F)C(F)(F)C(F)(F)C(F)(F)C(F)(F)C(F)(F)F | inactive | – |
| C[Si](C)(C)C(F)(F)C(F)(F)C(F)(F)F | inactive | – |
| NCC(F)(F)C(F)(F)C(F)(F)C(F)(F)F | inactive | – |
| FC(F)=C(F)C(F)(F)C(F)(F)C(F)(F)C(F)(F)C(F)(F)C(F)(F)F | inactive | – |
| FC(F)C(F)(F)COCC1CO1 (centres undefined) | inactive | – |
| O=C(Cl)C(F)(F)C(F)(F)C(F)(F)C(=O)Cl | inactive | – |
| FC(F)(F)COC(OCC(F)(F)F)OCC(F)(F)F | inactive | – |
| OCCC(F)(F)C(F)(F)C(F)(F)C(F)(F)F | inactive | – |
| OC(O)(C(F)C(O)(O)C(F)(F)F)C(F)(F)F | – | 42.2 µM (active) |
| FC(F)(F)C(F)(F)C(F)(F)C(F)(F)C(F)(F)C(F)(F)I | inactive | – |

Test system: not listed separately
Experiment: Tanguay_ZF_120hpf_MORT: Oregon State University Tanguay Lab 120 Hour Post-fertilization zebrafish Assay for Mortality (AID 2284399)
In short: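 Dechorionated wild-type Tropical 5D zebrafish embryos, one per well from 6 hpf, static exposure to 120 hpf at 28C in sealed dark plates, 0.64% DMSO final. Mortality scored as binary by brightfield at 24 and 120 hpf.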

| Compound | outcome | AC50 |
| --- | --- | --- |
| O=S(=O)(O)CCC(F)(F)C(F)(F)C(F)(F)C(F)(F)C(F)(F)C(F)(F)F | inactive | – |
| C[Si](C)(C)C(F)(F)C(F)(F)C(F)(F)F | inactive | – |
| NCC(F)(F)C(F)(F)C(F)(F)C(F)(F)F | inactive | – |
| FC(F)=C(F)C(F)(F)C(F)(F)C(F)(F)C(F)(F)C(F)(F)C(F)(F)F | inactive | – |
| FC(F)C(F)(F)COCC1CO1 (centres undefined) | inactive | – |
| O=C(Cl)C(F)(F)C(F)(F)C(F)(F)C(=O)Cl | – | 57.6 µM (active) |
| FC(F)(F)COC(OCC(F)(F)F)OCC(F)(F)F | inactive | – |
| OCCC(F)(F)C(F)(F)C(F)(F)C(F)(F)F | inactive | – |
| OC(O)(C(F)C(O)(O)C(F)(F)F)C(F)(F)F | inactive | – |
| FC(F)(F)C(F)(F)C(F)(F)C(F)(F)C(F)(F)C(F)(F)I | inactive | – |

Test system: not listed separately
Experiment: Tanguay_ZF_120hpf_EDEM: Oregon State University Tanguay Lab 120 Hour Post-fertilization zebrafish Assay for Edema Malformation (AID 2284400)
In short: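 Dechorionated Tropical 5D wild-type embryos, one per well, statically exposed from 6 to 120 hpf at 28C in 0.64% DMSO. Edema scored present/absent by brightfield microscopy at 120 hpf; dead embryos not scored; fit versus DMSO.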

| Compound | outcome | AC50 |
| --- | --- | --- |
| O=S(=O)(O)CCC(F)(F)C(F)(F)C(F)(F)C(F)(F)C(F)(F)C(F)(F)F | inactive | – |
| C[Si](C)(C)C(F)(F)C(F)(F)C(F)(F)F | inactive | – |
| NCC(F)(F)C(F)(F)C(F)(F)C(F)(F)F | inactive | – |
| FC(F)=C(F)C(F)(F)C(F)(F)C(F)(F)C(F)(F)C(F)(F)C(F)(F)F | inactive | – |
| FC(F)C(F)(F)COCC1CO1 (centres undefined) | inactive | – |
| O=C(Cl)C(F)(F)C(F)(F)C(F)(F)C(=O)Cl | inactive | – |
| FC(F)(F)COC(OCC(F)(F)F)OCC(F)(F)F | inactive | – |
| OCCC(F)(F)C(F)(F)C(F)(F)C(F)(F)F | inactive | – |
| OC(O)(C(F)C(O)(O)C(F)(F)F)C(F)(F)F | – | 66.9 µM (active) |
| FC(F)(F)C(F)(F)C(F)(F)C(F)(F)C(F)(F)C(F)(F)I | inactive | – |

Test system: not listed separately
Experiment: Tanguay_ZF_120hpf_BRN: Oregon State University Tanguay Lab 120 Hour Post-fertilization zebrafish Assay for Brain Region Malformation (AID 2284402)
In short: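 Dechorionated wild-type Tropical 5D zebrafish embryos exposed statically from 6 to 120 hpf at 28C, one per well, 0.64% DMSO final. Brain malformation scored at 120 hpf by brightfield as present/absent; dead embryos not scored.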

| Compound | outcome |
| --- | --- |
| O=S(=O)(O)CCC(F)(F)C(F)(F)C(F)(F)C(F)(F)C(F)(F)C(F)(F)F | inactive |
| C[Si](C)(C)C(F)(F)C(F)(F)C(F)(F)F | inactive |
| NCC(F)(F)C(F)(F)C(F)(F)C(F)(F)F | inactive |
| FC(F)=C(F)C(F)(F)C(F)(F)C(F)(F)C(F)(F)C(F)(F)C(F)(F)F | inactive |
| FC(F)C(F)(F)COCC1CO1 (centres undefined) | inactive |
| O=C(Cl)C(F)(F)C(F)(F)C(F)(F)C(=O)Cl | inactive |
| FC(F)(F)COC(OCC(F)(F)F)OCC(F)(F)F | inactive |
| OCCC(F)(F)C(F)(F)C(F)(F)C(F)(F)F | inactive |
| OC(O)(C(F)C(O)(O)C(F)(F)F)C(F)(F)F | inactive |
| FC(F)(F)C(F)(F)C(F)(F)C(F)(F)C(F)(F)C(F)(F)I | inactive |

Test system: not listed separately
Experiment: Tanguay_ZF_120hpf_TCHR: Oregon State University Tanguay Lab 120 Hour Post-fertilization zebrafish Assay for Touch Responsive (AID 2284403)
In short: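 Dechorionated Tropical 5D wild-type zebrafish embryos, one per well from 6 hpf, were statically exposed to 120 hpf at 28 °C (0.64% DMSO). Touch response was scored present/absent at 120 hpf and not scored in dead larvae.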

| Compound | outcome |
| --- | --- |
| O=S(=O)(O)CCC(F)(F)C(F)(F)C(F)(F)C(F)(F)C(F)(F)C(F)(F)F | inactive |
| C[Si](C)(C)C(F)(F)C(F)(F)C(F)(F)F | inactive |
| NCC(F)(F)C(F)(F)C(F)(F)C(F)(F)F | inactive |
| FC(F)=C(F)C(F)(F)C(F)(F)C(F)(F)C(F)(F)C(F)(F)C(F)(F)F | inactive |
| FC(F)C(F)(F)COCC1CO1 (centres undefined) | inactive |
| O=C(Cl)C(F)(F)C(F)(F)C(F)(F)C(=O)Cl | inactive |
| FC(F)(F)COC(OCC(F)(F)F)OCC(F)(F)F | inactive |
| OCCC(F)(F)C(F)(F)C(F)(F)C(F)(F)F | inactive |
| OC(O)(C(F)C(O)(O)C(F)(F)F)C(F)(F)F | inactive |
| FC(F)(F)C(F)(F)C(F)(F)C(F)(F)C(F)(F)C(F)(F)I | inactive |
